Data on eight compounds can be found in PubChem BioAssay (NCATS).

Molecules are shown by their SMILES. Results filed as inconclusive are left out. Active and inactive are the calls of the source. Unless noted, calls follow the shape of the dose curve; as a rule, active = well fitted inhibition curve with a large enough effect; inconclusive = small, poorly fitted or top-dose-only effect; inactive = no such curve, though single readings can be large or run the other way.

Experiment [1] can be described thus: qHTS profiling of the MIPE4 collection as inhibitors of Plasmodium falciparum (DD2) proliferation (AID 743345; call rule not given here). The note with it: P. falciparum Dd2 in erythrocytes, SYBR Green DNA, 72 h; at 28.5 µM (top of the series) unless noted. The essentials:
(§1)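 Parasite DNA was quantified by SYBR Green I fluorescence (ex 485, em 535 nm) after overnight lysis in saponin/Triton buffer at room temperature. Cultures at 0.3% parasitemia and 2.5% hematocrit were first exposed to compound for 72 h at 37 C; signals were normalised to artemisinin (0.29 uM) and vehicle wells.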

A short description of experiment [2]: qHTS profiling of the MIPE4 collection as inhibitors of Plasmodium falciparum (DD2) proliferation (Rep 2) (AID 743346; call rule not given here). The following applies: P. falciparum Dd2 in erythrocytes, SYBR Green DNA, 72 h; at 28.5 µM (top of the series) unless noted. The essentials: as §1
(Quantitative high-throughput screening tests each substance at several concentrations.)

The nature of experiment [3]: qHTS profiling of the MIPE4 collection as inhibitors of Plasmodium falciparum (HB3) proliferation (AID 743347; call rule not given here;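 also: plate controls were DMSO vehicle wells for no effect and artemisinin wells for full effect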). The following applies: P. falciparum HB3 in erythrocytes, SYBR Green DNA, 72 h; at 28.5 µM (top of the series) unless noted. The gist of the method:
as §1

The nature of experiment [4]: High-throughput drug toxicity screening in the BPDCN cell line Gen2.2 (AID 1224824; call rule not given here;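 also: cells exposed to compounds for 48 h before reading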). The note with it: Gen2.2 BPDCN cells; at 45.8 µM (top of the series) unless noted. The gist of the method: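 CellTiter-Glo luminescence after 48 h compound exposure of Gen2.2 cells; percent activity set with DMSO as 100% and bortezomib (9.2 uM final) as 0%. Cells seeded at 500 per well, RPMI + 10% FBS, 37 °C.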

A short description of experiment [5]: High-throughput drug toxicity screening in the BPDCN cell line Cal-1 (AID 1224825; call rule not given here). The note with it: Cal-1 BPDCN cell viability, qHTS; at 45.8 µM (top of the series) unless noted. The gist of the method:
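Viability of the BPDCN line Cal-1 is measured as ATP-based luminescence (CellTiter-Glo) following 48 h incubation with compounds. Percent activity uses DMSO-treated wells as 100% and 9.2 uM bortezomib as 0%.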

Experiment [6] in a line: qHTS assay for measurement of the activity of small molecule inhibitors on Zika virus induced Caspase-3 activity in human iPSC derived neural progenitor cells (hNPCs) (AID 1224857). Also: % of control where 0% means no effect; nearly all actives have a fitted effect of over 65% in size. The gist of the method:
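Caspase-3/7 induction by a 6-hour ZIKV infection was quantified with a luminescent Caspase-Glo 3/7 reagent incubated 30 minutes at room temperature. Compounds were preincubated with hNPCs for 1 hour; inhibition was calculated against uninfected and infected control wells.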

A short description of experiment [7]: qHTS assay for measurement of the activity of small molecule inhibitors on Zika virus induced Caspase-3 activity in human astrocytoma cells (AID 1224859).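 Also: plate controls were ZIKV-infected untreated cells for no effect and uninfected cells for full effect.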 The gist of the method:
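In SNB-19 cells plated at 250 cells/well and grown 16-20 h, compounds were applied 1 h before ZIKV (2 FFU/cell). Six hours later caspase-3/7 luminescence was recorded.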

Experiment [8] is described as follows: qHTS Screen of the MIPE 4.0 Collection Against Ewings Sarcoma (RDES) (AID 1259252). Also: nearly all actives have a fitted effect of over 35% in size. Also: potency is read from the fitted curve at half-maximal effect. The gist of the method:
(§2)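 Compound titrations go onto adherent log-phase cells 4 h after seeding, incubate 48 h at 37C, then CellTiter-Glo luminescence reports viability relative to DMSO and cell-free controls.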

Experiment [9] can be described thus: qHTS Screen of the MIPE 4.0 Collection Against Ewings Sarcoma (TC71) (AID 1259253). Also: nearly all actives have a fitted effect of over 40% in size. Also: potency is read from the fitted curve at half-maximal effect. The essentials:
as §2

Experiment [10] in a line: qHTS Screen of the MIPE 4.0 Collection Against Ewings Sarcoma (EW8) (AID 1259255). Also: nearly all actives have a fitted effect of over 35% in size. Also: potency is read from the fitted curve at half-maximal effect.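 As to viability: 100% = DMSO-treated cells and 0% = medium-only wells without cells.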 The gist of the method: as §2

The compound `C[C@H]1COc2c(N3CCN(C)CC3)c(F)cc3c(=O)c(C(=O)O)cn1c23` came in with a parasite growth remaining, % of DMSO control (lower = more inhibition) in experiment [1] of 69.9%. Moreover, the parasite growth, % of control (lower = inhibition) in experiment [2] amounted to 49.2%. In experiment [3], the growth, % of control was determined as 60.4%. The cell viability, % of control (lower = more cytotoxic) in experiment [4] worked out at 160%. In experiment [5], this compound came in with a viability (% of control) of 100%. Further, the Potency entry in experiment [6], in experiment [7], in experiment [8], in experiment [9] and in experiment [10] was “inactive” each time.
Consider `C[C@H](NCc1ccc2c(c1)nc(NC(=O)c1ccc(-c3cn[nH]c3)s1)n2CCc1ccccc1)C(C)(C)C`, for which the parasite growth remaining, % of DMSO control (lower = more inhibition) in experiment [1] was determined as 4.87%. The compound further had a parasite growth, % of control (lower = inhibition) in [2] of 13.1%. The compound further gave a growth, % of control in experiment [3] of 10.1%. Further, in experiment [4], the cell viability, % of control (lower = more cytotoxic) is 9.44%. In [5], this compound displayed a viability (% of control) of 2.31%. For the same compound, the Potency entry in [6] and in [7] was “inactive” each time. The Potency in experiment [8] is 2.35 µM (active); in experiment [9], 1.48 µM (active); in experiment [10], 2.09 µM (active).
In turn, `O=C(Nc1cccc(Nc2ncc(Br)c(NCCc3cnc[nH]3)n2)c1)N1CCCC1` showed a parasite growth remaining, % of DMSO control (lower = more inhibition) in [1] of 13.6%. The compound further returned a parasite growth, % of control (lower = inhibition) in experiment [2] of 17.4%. This compound also registered a growth, % of control in [3] of 3.84%. Also, the cell viability, % of control (lower = more cytotoxic) in experiment [4] amounted to 15.3%. Further, in experiment [5], the viability (% of control) came to 2.84%. Also, the Potency entry in [6] and in experiment [7] was “inactive” in each case. Also, the Potency in experiment [8] is 7.43 µM (active); in [9], 6.62 µM (active); in experiment [10] it was 0.235 µM (active).
`COc1cc(OC)c(NC(=O)Nc2cc(C)on2)cc1Cl` had a parasite growth remaining, % of DMSO control (lower = more inhibition) in experiment [1] of 100%. This compound also came in with a parasite growth, % of control (lower = inhibition) in experiment [2] of 54.6%. This compound also displayed a growth, % of control in experiment [3] of 81.5%. Moreover, in [4], the cell viability, % of control (lower = more cytotoxic) is 187%. The same compound displayed a viability (% of control) in [5] of 80.9%. In addition, the Potency result in experiment [6], in experiment [7], in experiment [8], in [9] and in experiment [10] was “inactive” each time.
`Cc1cc(C(=O)NOCCO)c(Nc2ccc(I)cc2F)n(C)c1=O` registered a parasite growth remaining, % of DMSO control (lower = more inhibition) in experiment [1] of 87.7%. In [2], this compound gave a parasite growth, % of control (lower = inhibition) of 84.7%. The same compound gave a growth, % of control in experiment [3] of 66.5%. The cell viability, % of control (lower = more cytotoxic) in [4] was determined as 7.2%. In [5], this compound showed a viability (% of control) of 30.2%. Further, the Potency entry in [6], in experiment [7], in experiment [8], in experiment [9] and in experiment [10] was “inactive” throughout.
Regarding `CC(C)(C)c1nc2c3cc[nH]c(=O)c3c3cc(F)ccc3c2[nH]1`, the parasite growth remaining, % of DMSO control (lower = more inhibition) in experiment [1] was determined as 94.4%. Further, the parasite growth, % of control (lower = inhibition) in experiment [2] is 62%. Moreover, the growth, % of control in experiment [3] is 58.6%. In experiment [4], the cell viability, % of control (lower = more cytotoxic) is 20.2%. The same compound had a viability (% of control) in [5] of 26.4%. Moreover, the Potency result in experiment [6] and in experiment [7] was “inactive” in each case. For the same compound, the Potency in experiment [8] was 4.18 µM (active); in experiment [9] it was 5.9 µM (active); in [10], 4.69 µM (active).
In the case of `C[C@@H](Oc1ccc2[nH]nc(C=Cc3cnn(CCO)c3)c2c1)c1c(Cl)cncc1Cl`, the parasite growth remaining, % of DMSO control (lower = more inhibition) in experiment [1] is 8.67%. The compound further displayed a parasite growth, % of control (lower = inhibition) in experiment [2] of 16.4%. In addition, the growth, % of control in [3] is 5.78%. Moreover, in [4], the cell viability, % of control (lower = more cytotoxic) turned out to be 8.4%. In experiment [5], this compound returned a viability (% of control) of 6.51%. In addition, the Potency result in experiment [6] and in experiment [7] was “inactive” each time. The Potency is 3.32 µM (active) in experiment [8], 0.662 µM (active) in experiment [9] and 0.418 µM (active) in experiment [10].
In [1], `C=Cc1c(C)c2cc3nc(cc4[nH]c(cc5nc(cc1[nH]2)C(C)=C5CCC(=O)O)c(CCC(=O)OC)c4C)[C@@]1(C)C3=CC=C(C(=O)OC)[C@H]1C(=O)OC` showed a parasite growth remaining, % of DMSO control (lower = more inhibition) of 5.89%. Also, the parasite growth, % of control (lower = inhibition) in [2] was 6.94%. In experiment [3], this compound displayed a growth, % of control of 4.7%. Moreover, the cell viability, % of control (lower = more cytotoxic) in experiment [4] is 5.48%. In experiment [5], the viability (% of control) was 3.29%. Also, the Potency result in [6] and in experiment [7] was “inactive” in each case. Besides, the values for the Potency in experiment [8], in experiment [9] and in experiment [10] were 0.0418 µM (active), 0.0833 µM (active) and 0.118 µM (active), respectively.
